# Source: PubChem BioAssay (Tox21)
# Results filed as inconclusive are left out. A number with no mark means an inactive call. Activity calls are given as the source filed them. Calls come from the whole dose curve; as a rule, active = well fitted cell-killing curve with a large enough effect in the repeat runs; inconclusive = weak or mixed curves; inactive = flat fitted curve, though single readings scatter.
# Experiment: qHTS assay to identify small molecule antagonists of the TGF-beta/Smad signaling pathway - cell viability counter screen (AID 1346824); note: nearly all actives have a fitted effect of over 50% in size
# Conditions: SBE-bla HEK293T viability, CellTiter-Glo luminescence; series mostly up to 76.8 µM
# From the text: U.S. Tox21 Program National Center for Advancing Translational Sciences [NCATS] NIH Chemical Genomics Center [NCGC] U.S. Environmental Protection Agency [EPA] National Institutes of Environmental Health Sciences [NIEHS] National Toxicology Program [NTP] U.S. Food and Drug Administration [FDA] Tox21 Assay Overview: Transforming growth factor beta (TGF-beta) superfamily consists of a large number of structurally related dimeric proteins that act as hormones or local mediators in regulating a wide range of biological functions. This superfamily includes TGF-betas themselves, the bone morphogenetic proteins (BMPs) and the activins. These ligands induce oligomerization of serine/threonine receptor kinases and phosphorylate the cytoplasmic signaling molecules of Smad protein family. CellSensor SBE-bla HEK 293T cell line (Life Technologies, Carlsbad, CA), responsive to TGF-beta was used to screen Tox21 10K compound library for identification of agonists/antagonists of the Smad signaling pathway. This cell line contains a beta-lactamase reporter gene under control of the Smad binding element (SBE) stably integrated into HEK 293T cells. Also cytotoxicity of the compounds was tested in parallel by measuring the cell viability using CellTiter-Glo assay system in the same wells.
# Tox21 Assay Protocol Summary: SBE-bla HEK 293T cells were dispensed at 4,000/well in 5 uL of assay medium into black wall/clear-bottom 1536-well plates using a Multidrop Combi (ThermoFisher Scientific, Waltham, MA) dispenser. After the assay plates were incubated at 37 C and 5% CO2 for an overnight, 23 nL of compounds dissolved in DMSO, positive controls or DMSO only was transferred to the assay plate by a Pintool station (Kalypsys, San Diego, CA). Compound transfer was followed by the addition of 1 uL of 0.25 ng/mL TGF-beta1 or assay buffer using two separate tips of Flying Reagent Dispenser (FRD, Aurora Discovery, San Diego, CA). The assay plates were incubated at 37 C and 5% CO2 for 5 hr. One uL of LiveBLAzer B/G FRET substrate (Life Technologies) was added using a Flying Reagent Dispenser (FRD, Aurora Discovery, San Diego, CA) and the plates were incubated at room temperature for 2 hr. Fluorescence intensity (405 nm excitation, 460 nm and 530 nm emissions) was measured using an Envision plate reader (PerkinElmer, Shelton, CT). For cytotoxicity read, 4 uL of CellTiter-Glo reagent (Promega Corporation, Madison, WI) was added to each well of the assay plates using FRD. After 30 min incubation at room temperature, the luminescence intensity was measured using ViewLux plate reader (PerkinElmer).
# % is set by controls: 0 for no effect and ±100 for the full control effect.
SMILES,outcome,"viability change, negative = cytotoxic"
O=C(CCCl)NCc1ccccc1,inactive,–
CC(C)OC(C)C,inactive,–
CC(=O)OC1C2(C)CCC(C2)C1(C)C (stereo not given),inactive,–
CC(C)=CCCC(C)CCOC=O (stereo not given),inactive,–
NC/C=C/C(=O)O,inactive,–
CCOC(=O)NCCC[Si](OCC)(OCC)OCC,inactive,–
O=C(O)c1cccc(Cl)c1Cl,inactive,–
CC/C=C\CCOC(=O)CCCCC,inactive,–
CC(C)S,inactive,–
CC(C)C[C@H](NC(=O)OCC1c2ccccc2-c2ccccc21)C(=O)O,inactive,–
NNS(=O)(=O)c1ccc(Oc2ccc(S(=O)(=O)NN)cc2)cc1,inactive,–
CC(=O)O[C@H]1CC[C@@]2(C)C(=CC[C@@H]3[C@@H]2CC[C@]2(C)C(C(C)=O)=CC[C@@H]32)C1,inactive,–
CCCCCCn1c(=O)c2c(ncn2C)n(C)c1=O,inactive,–
CCCCCCCCCC#N,inactive,–
C[C@]12C(=O)OC(=O)[C@H]1[C@H]1C=C[C@@H]2C1,inactive,–
CCN(CCCc1ccccc1)CCCc1ccccc1,inactive,–
C=O,inactive,–
CC(CNC1CCCCC1)OC(=O)c1ccccc1 (stereo not given),inactive,–
CCCCCCCCCCCCOCCOS(=O)(=O)O,inactive,–
CN1CCN(c2c(F)cc3c(=O)c(C(=O)O)cn4c3c2SCC4)CC1,inactive,–

SMILES,outcome,"viability change, negative = cytotoxic"
CCCNC(C)(C)COC(=O)c1ccccc1,inactive,–
CCN(CC)CCOc1ccc(Cc2ccccc2)cc1,inactive,–
COC(=O)c1ccc(OC)cc1,inactive,–
ICCc1ccccc1,inactive,–
O=C1CCCCCCCCCCC(=O)OCCO1,inactive,–
CCCCNc1cc(C(=O)O)cc(S(N)(=O)=O)c1Oc1ccccc1,inactive,–
CC(C)=CCC[C@](C)(O)[C@@H]1CC=C(C)CC1,inactive,–
CN(C)CC[C@@H](c1ccc(Cl)cc1)c1ccccn1,inactive,–
COC(=O)/C=C(/C)N,inactive,–
Cc1ccc(C(C)C)cc1O,inactive,–
CN(CC1(C)CCCO1)S(=O)(=O)c1ccc(Cl)c(S(N)(=O)=O)c1 (stereo not given),inactive,–
O=C1N(c2ccccc2)c2ccccc2C1(Cc1ccncc1)Cc1ccncc1,inactive,–
O=C1Nc2ccc([N+](=O)[O-])cc2C1=O,inactive,–
CC/C=C\CCOC(=O)C(C)C,inactive,–
CC1=C2[C@H](/C=C(\C)C(=O)O)CC[C@@H](C)[C@H]2CC1,inactive,–
CC[C@H]1CC[C@H](NCc2cc3c(cc2OC)[C@H]2C[C@H]2C(=O)N3C)[C@H](c2ccccc2)N1,inactive,–
CN1C(=O)CC(c2ccccc2)C1=O (stereo not given),inactive,–
CCN(CC)C(=O)N(CC)CC,inactive,–
COc1ccccc1OCC(O)COC(N)=O (stereo not given),inactive,–
CN(C)C(=O)NC1(c2ccccc2)CCN(CCC[C@]2(c3ccc(Cl)c(Cl)c3)CCCN(C(=O)c3ccccc3)C2)CC1,–,0% [at 15.8 µM]
